From PubChem BioAssay come the findings set out here.

For part of these data: Results with a measured potency or affinity are listed apart. Activity calls are given as the source filed them.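 The calls were made as follows, unless noted: active = membrane potential signal rise above negative control mean plus 3 SD in both duplicates, also active in the earlier TRPC4 screen; inactive = the rest.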

For assay [1], the system named is TRPC4 beta (transient receptor potential cation channel C4), mouse. Description: activators of mouse TRPC4 channel, confirmation, cell-based, Fluo4 calcium, HEK293 TRPC4beta/mu-opioid, duplicates, 10 µM (AID 2426;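 active = fluorescence ratio normalized to control raised more than 50% in primary screen plus both repeat runs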). Particulars: Fluo4 calcium fluorescence, at 10 µM; active compounds read high.
Assay [2] relates to transient receptor potential cation channel C4 beta (TRPC4), mouse. Description: activators of mouse TRPC4 channel, confirmation, cell-based, second round, Fluo4, HEK293 TRPC4beta/mu-opioid, 1 µM (AID 2461;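 active = primary screen active and over 50% activation in each of two duplicate runs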). Particulars: Fluo4 calcium fluorescence, at 1 µM; active compounds read high.
The test system of assay [3] is TRPC4 (transient receptor potential cation channel C4 beta), mouse. Description: positive allosteric modulators of mouse TRPC4, confirmation, cell-based, second round, Fluo-4, HEK293 TRPC4beta/mu-opioid, 1 µM (AID 2554;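 active = primary screen hit whose fluorescence ratio, in both repeats, exceeds the weak agonist control mean by 3 SD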). Particulars: DAMGO EC20, Fluo-4 calcium flux, at 1 µM; active compounds read high.
Assay [4] deals with TRPC4 beta (transient receptor potential cation channel C4), mouse. Description: positive allosteric modulators of mouse TRPC4, confirmation, cell-based, Fluo-4, HEK293 TRPC4beta/mu-opioid (AID 2555;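 active = primary screen hit whose calcium fluorescence ratio, in both repeats, exceeds the weak agonist control mean by 3 SD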). Particulars: DAMGO EC20, Fluo-4 calcium flux, at 10 µM; active compounds read high.
Assay [5] concerns the target Short transient receptor potential channel 4 (Mus musculus) (UniProt Q9QUQ5). Description: inhibitors of mouse TRPC4 channel, confirmation, cell-based, Fluo4, HEK293 TRPC4beta/mu-opioid (AID 2636;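 active = calcium signal cut by more than 3 SD below the full-agonist control yet still positive, in both repeats and the earlier primary screen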). As to conditions: DAMGO, Fluo4 calcium flux, at 10 µM; active compounds read high.
Assay [6] has the same target. Description: inhibitors of mouse TRPC4 channel, confirmation, cell-based, second round, Fluo4, HEK293 TRPC4beta/mu-opioid, 1 µM (AID 2637;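 active = calcium signal ratio cut to more than 3 SD under the fully stimulated control mean yet still positive, in both repeats and the primary screen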;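 as to inhibition: percent of integrated ratio relative to wells lacking test compound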). As to conditions: Fluo4 calcium flux, DAMGO, at 1 µM; active compounds read high.
Assay [7] has the same target. Description: mouse TRPC4 channel activators, dose response, cell-based, HEK293 TRPC4/mu-opioid, Fluo-4 calcium (AID 434937;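 active = primary screen activator hit with a dose response curve and TRPC4 channel activation at any tested dose; inactive = no activation, no dose response, or not a primary hit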).
Assay [8] shares this target. Description: TRPC4 positive allosteric modulators, dose response, cell-based, HEK293 TRPC4/mu-opioid, Fluo-4 calcium, EC20 DAMGO (AID 434941;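 active = earlier screen potentiator hit that boosts the TRPC4 ion channel at some dose, with a dose response; inactive = no potentiation, no dose response, or not a prior hit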;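 also: calcium entry triggered by an EC20 dose of DAMGO at the co-expressed mu-opioid receptor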).
Assay [9] shares this target. Description: mouse TRPC4 channel inhibitors, dose response, cell-based, HEK293 TRPC4/mu-opioid, Fluo-4 calcium (AID 434942;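 active = primary screen inhibitor hit that blocks the TRPC4 channel at some tested dose, yielding a dose curve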).
For assay [10], the target named is Short transient receptor potential channel 6 (Mus musculus) (UniProt Q61143). Description: inhibition of mouse TRPC6 channel, confirmation, selectivity assay for TRPC4 inhibitor project, cell-based, HEK293, membrane potential dye, duplicate (AID 434948;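 active = active in primary screen and both duplicates, each dropping signal beyond three positive-control SD with fluorescence still positive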). Particulars: HEK293 TRPC6, membrane potential dye fluorescence, at 10 µM, stimulated with maximal-effect acetylcholine; active compounds read high.
Sequence of Short transient receptor potential channel 6 (Mus musculus) (Q61143 whole entry, looked up): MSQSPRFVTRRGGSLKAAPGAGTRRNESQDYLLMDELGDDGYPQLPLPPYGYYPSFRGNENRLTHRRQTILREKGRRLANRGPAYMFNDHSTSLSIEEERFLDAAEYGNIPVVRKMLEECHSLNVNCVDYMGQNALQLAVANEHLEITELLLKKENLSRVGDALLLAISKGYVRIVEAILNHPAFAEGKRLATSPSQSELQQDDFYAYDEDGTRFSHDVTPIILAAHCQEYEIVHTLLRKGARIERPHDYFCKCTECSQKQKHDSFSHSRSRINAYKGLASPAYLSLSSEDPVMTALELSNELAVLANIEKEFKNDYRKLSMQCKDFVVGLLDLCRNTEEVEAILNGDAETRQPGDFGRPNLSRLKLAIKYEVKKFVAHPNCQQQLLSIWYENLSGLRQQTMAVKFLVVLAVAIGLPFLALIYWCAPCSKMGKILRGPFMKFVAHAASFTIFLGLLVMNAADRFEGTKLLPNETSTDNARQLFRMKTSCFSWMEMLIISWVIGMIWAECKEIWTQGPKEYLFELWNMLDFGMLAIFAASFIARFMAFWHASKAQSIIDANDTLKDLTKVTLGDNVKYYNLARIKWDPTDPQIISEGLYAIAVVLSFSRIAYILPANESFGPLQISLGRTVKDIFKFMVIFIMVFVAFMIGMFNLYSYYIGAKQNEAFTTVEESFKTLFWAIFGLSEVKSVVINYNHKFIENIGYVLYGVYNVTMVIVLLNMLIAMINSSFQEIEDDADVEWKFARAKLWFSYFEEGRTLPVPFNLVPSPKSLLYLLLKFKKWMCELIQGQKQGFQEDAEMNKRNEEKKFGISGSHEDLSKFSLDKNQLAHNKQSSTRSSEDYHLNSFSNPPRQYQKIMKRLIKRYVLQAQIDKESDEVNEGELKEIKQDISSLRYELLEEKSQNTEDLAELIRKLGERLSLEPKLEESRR

The target is the same in assay [11]. Description: activation of mouse TRPC6 channel, confirmation, selectivity assay for TRPC4 activator project, cell-based, HEK293, membrane potential dye, duplicate (AID 434950). Particulars: HEK293 TRPC6, membrane potential fluorescence, at 10 µM; active compounds read high.
Assay [12] shares this target. Description: TRPC6 potentiation by TRPC4 potentiator hits, confirmation, selectivity assay for TRPC4 potentiator project, HEK293 cells, membrane potential dye, duplicate (AID 434952;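 active = compound raising the membrane signal above positive-control mean plus 3 SD in both repeats, and a primary screen hit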). Particulars: HEK293 TRPC6, membrane potential dye fluorescence, at 10 µM, maximal acetylcholine added after compound; active compounds read high.
For assay [13], the target named is Short transient receptor potential channel 4 (Mus musculus) (UniProt Q9QUQ5). Description: calcium flux activators in TRPC4/5HT1a cells, counter-screen for TRPC4 activator project, cell-based, second counter screen, HEK293 TRPC4/5HT1a, Fluo-4 (AID 434977;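 active = calcium signal rise above buffer-control mean plus 5 SD in both duplicates, and also a hit in the primary screen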). Particulars: Fluo-4 calcium flux, at 10 µM; active compounds read high.
Sequence of Short transient receptor potential channel 4 (Mus musculus) (Q9QUQ5 whole entry, looked up): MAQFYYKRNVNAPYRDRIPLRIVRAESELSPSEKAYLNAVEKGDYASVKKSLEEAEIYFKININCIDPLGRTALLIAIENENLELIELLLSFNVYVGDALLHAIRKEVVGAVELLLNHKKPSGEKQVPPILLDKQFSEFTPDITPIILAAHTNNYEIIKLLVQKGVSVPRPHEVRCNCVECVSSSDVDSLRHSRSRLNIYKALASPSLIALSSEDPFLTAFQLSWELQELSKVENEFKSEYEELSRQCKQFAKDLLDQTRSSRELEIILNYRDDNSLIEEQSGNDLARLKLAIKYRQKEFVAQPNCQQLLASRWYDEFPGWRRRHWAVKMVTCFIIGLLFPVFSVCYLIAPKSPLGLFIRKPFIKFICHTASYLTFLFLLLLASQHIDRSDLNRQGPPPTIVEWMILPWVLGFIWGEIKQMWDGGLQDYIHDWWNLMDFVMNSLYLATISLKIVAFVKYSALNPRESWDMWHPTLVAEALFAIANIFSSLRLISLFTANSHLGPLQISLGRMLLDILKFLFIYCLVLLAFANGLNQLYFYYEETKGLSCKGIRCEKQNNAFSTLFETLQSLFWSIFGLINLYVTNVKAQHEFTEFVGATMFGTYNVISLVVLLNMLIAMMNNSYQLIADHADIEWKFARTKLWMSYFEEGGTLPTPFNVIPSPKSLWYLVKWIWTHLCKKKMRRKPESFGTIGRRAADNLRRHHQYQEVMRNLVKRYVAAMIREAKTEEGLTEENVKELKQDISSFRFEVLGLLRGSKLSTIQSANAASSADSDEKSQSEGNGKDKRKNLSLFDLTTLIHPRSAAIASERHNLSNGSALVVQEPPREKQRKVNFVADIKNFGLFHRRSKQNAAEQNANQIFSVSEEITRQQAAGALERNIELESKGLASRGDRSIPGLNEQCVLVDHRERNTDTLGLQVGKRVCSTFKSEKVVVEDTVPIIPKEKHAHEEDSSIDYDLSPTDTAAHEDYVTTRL
Assay [14] is described as follows: calcium flux inhibitors in TRPC4/5HT1a cells, confirmation, counter-screen for TRPC4 inhibitor project, cell-based, second counter screen, HEK293 TRPC4/5HT1a, Fluo-4 (AID 434978;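 active = primary screen active whose calcium signal fell more than 3 SD beyond the full-serotonin control mean in both duplicate plates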;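 as to outcome: serotonin given first at submaximal then at maximal dose after compound preincubation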). As to conditions: Fluo-4 calcium flux, at 10 µM, serotonin added to trigger calcium flux; active compounds read high.
Assay [15] deals with TRPC4 (mouse), co-expressed with 5HT1a in HEK293. Description: calcium flux potentiators in TRPC4/5HT1a cells, confirmation, counter-screen for TRPC4 potentiator project, cell-based, second counter screen, HEK293 TRPC4/5HT1a, Fluo-4 (AID 434979;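 active = signal rise over 3 SD above mean of control wells given weak agonist, in both repeats and first screen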). As to conditions: Fluo-4 calcium flux, at 10 µM, serotonin added at its EC20 dose; active compounds read high.
A short description of assay [16]: calcium flux activation in mu-opioid HEK293 cells, confirmation, counter-screen for TRPC4 activator project, cell-based, HEK293 mu-opioid receptor line (AID 449723;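 active = hit in primary screen, with calcium signal over 5 SD above buffer well mean in both duplicates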;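 also: counter screen cells carry the mu-opioid receptor alone and lack TRPC4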). Particulars: Fluo-4 calcium fluorescence, at 10 µM; active compounds read high.
Assay [17] can be described thus: calcium flux enhancement in mu-opioid HEK293 cells, confirmation, counter-screen for TRPC4 allosteric potentiator project, cell-based, HEK293 mu-opioid receptor line (AID 449724;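 active = calcium signal rise more than 3 SD above the low-dose agonist control mean, in both duplicate plates and the primary screen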;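 also: HEK293 cells carrying mu-opioid receptor only with no TRPC4 channel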). As to conditions: Fluo-4 calcium flux, at 10 µM, compound added before EC20 DAMGO stimulus; active compounds read high.

Take `O=C(/C=C/c1ccccc1Cl)N(c1ccccn1)C1CCCCC1`: the outcome in [1], in assay [2], in assay [3], in [4], in assay [5] and in [6] was inactive. The outcome in assay [7], in assay [8], in assay [9], in assay [10], in assay [11] and in [12] was inactive. The outcome in assay [13], in assay [14], in assay [15], in assay [16] and in assay [17] was inactive.

Regarding `CCCn1nc(C(=O)NC2CCCc3ccccc32)c2ccccc2c1=O` (stereo not given), the outcome in [1], in assay [2], in [3], in assay [5], in assay [6] and in [7] was inactive. In addition, the result in [8], in assay [9], in assay [10], in assay [11], in assay [12] and in assay [13] was inactive. Also, the result in [14], in assay [16] and in assay [17] was inactive. The potentiation was 22% (active) in assay [4] and 19.5% (active) in assay [15].

As to `O=C(Nc1ccc([N+](=O)[O-])cn1)C1CCCCC1`, the outcome in [1], in assay [2], in [3], in assay [4], in assay [5] and in assay [6] was inactive. For the same compound, the outcome in assay [7], in [8], in assay [9], in [10], in assay [11] and in assay [12] was inactive. Further, the outcome in assay [13], in assay [14], in assay [15], in assay [16] and in assay [17] was inactive.

For the compound `O=C(NCCc1ccccc1)c1cnc2ccccc2n1`, the outcome in assay [1], in assay [2], in assay [3], in assay [5], in [6] and in assay [7] was inactive. For the same compound, the outcome in [8], in assay [9], in assay [10], in [11], in assay [12] and in assay [13] was inactive. Besides, the outcome in [14], in [16] and in [17] was inactive. Also, the potentiation in assay [4] was 19% (active); in assay [15], 27.4% (active).

Take `COc1ccc(Cl)c2sc(N(CCN(C)C)C(=O)c3ccc4c(c3)OCCO4)nc12`: the result in [1], in assay [2], in assay [5], in [6], in assay [7] and in assay [8] was inactive. Also, the outcome in assay [9], in assay [10], in assay [11], in assay [12], in [13] and in [14] was inactive. For the same compound, the outcome in assay [15], in assay [16] and in [17] was inactive. For the same compound, the figures for the potentiation in assay [3] and in [4] were 9% (active) and 26% (active), respectively.

Consider `O=C(CSCc1cccc(Cl)c1)N1CCN(Cc2ccc3c(c2)OCO3)CC1`, for which the outcome in [1], in assay [2], in assay [3], in assay [4], in assay [5] and in assay [6] was inactive. The outcome in assay [7], in assay [8], in [9], in [10], in assay [11] and in assay [12] was inactive. In addition, the outcome in assay [13], in assay [14], in assay [15], in assay [16] and in assay [17] was inactive.

On to `Cc1[nH]nc(Nc2ccccc2)c1[N+](=O)[O-]`, for which the outcome in [1], in assay [2], in assay [3], in [4], in assay [5] and in assay [6] was inactive. For the same compound, the outcome in [7], in assay [8], in assay [9], in assay [10], in assay [11] and in assay [12] was inactive. The result in assay [13], in assay [14], in [16] and in assay [17] was inactive. Moreover, the potentiation in assay [15] is 20.8% (active).

Turning to `Cn1c(CN2CCN(c3ccccc3NS(C)(=O)=O)CC2)nc2ccccc21`, the result in [1], in assay [2], in [3], in assay [4], in assay [5] and in assay [6] was inactive. Moreover, the result in assay [7], in assay [8], in assay [9], in assay [10], in [11] and in assay [12] was inactive. The outcome in assay [13], in assay [14], in assay [15], in assay [16] and in assay [17] was inactive.

For the compound `CC1=NN(C(=O)COc2ccc(C)c(C)c2)C(O)(c2ccc(Cl)cc2)C1` (stereo not given), the outcome in [1], in [2], in assay [3], in assay [4], in assay [5] and in [6] was inactive. The outcome in assay [7], in assay [8], in [9], in assay [10], in assay [11] and in assay [12] was inactive. Moreover, the outcome in assay [13], in assay [14], in assay [15], in [16] and in assay [17] was inactive.

Consider `Cc1cccc(C)c1NC(=O)NCCCN1CCN(c2ccccc2)CC1`, for which the result in assay [1], in assay [2], in assay [3], in assay [4], in assay [5] and in [6] was inactive. Moreover, the outcome in [7], in [8], in assay [9], in [10], in assay [11] and in assay [12] was inactive. The outcome in [13], in assay [14], in assay [15], in assay [16] and in assay [17] was inactive.

For the compound `Cc1cc(Br)ccc1OCCN1CCCC1`, the result in assay [1], in assay [2], in assay [4], in assay [5], in [6] and in assay [7] was inactive. Moreover, the result in assay [8], in assay [9], in [10], in assay [11], in assay [12] and in assay [13] was inactive. Also, the result in assay [14], in assay [16] and in [17] was inactive. Also, the potentiation was 12% (active) in assay [3] and 7.25% (active) in assay [15].

Take `Cc1cc(/C=N/NC(=O)c2cccc([N+](=O)[O-])c2)c(C)n1-c1ccc(Cl)cc1Cl`: the outcome in assay [1], in assay [2], in assay [3], in [4], in [7] and in [8] was inactive. Also, the outcome in assay [9], in assay [10], in assay [11], in assay [12], in [13] and in [15] was inactive. For the same compound, the result in assay [16] and in assay [17] was inactive. Further, the inhibition is 88% (active) in assay [5], 58% (active) in assay [6] and 35.8% (active) in assay [14].

For `CCOc1ccc(N=CNc2ccc(OCC)cc2)cc1`, the outcome in [1], in [2], in assay [4], in assay [5], in assay [6] and in assay [7] was inactive. The result in [8], in assay [9], in assay [10], in assay [11], in assay [12] and in assay [13] was inactive. The result in [14], in assay [16] and in [17] was inactive. Further, the potentiation was 18% (active) in assay [3] and 23% (active) in assay [15].

As for `COCCSc1ccccc1C(=O)N1CCC(Cc2ccccc2)CC1`, the result in [1], in [2], in [3], in [4], in [5] and in assay [6] was inactive. The outcome in assay [7], in assay [8], in [9], in assay [10], in assay [11] and in assay [12] was inactive. The outcome in assay [13], in [14], in [15], in assay [16] and in [17] was inactive.

As for `Cn1c(C(=O)N[C@@H](C(=O)O)c2ccccc2)cc2cc(Cl)ccc21`, the result in assay [1], in assay [2], in assay [3], in assay [4], in assay [5] and in [6] was inactive. For the same compound, the outcome in assay [7], in assay [8], in assay [9], in [10], in assay [11] and in assay [12] was inactive. Moreover, the outcome in [13], in [14], in assay [15], in assay [16] and in [17] was inactive.
